Screening results from PubChem.
Cycloheximide cs: affects cycloheximide protein synthesis inhibition readout, counter-screen; cell reporter, cycloheximide protein synthesis inhibition counterscreen; max response, %; hit rate 12% among 300,000; AID 2314; in the data active = max response mostly above about 13%, no sharp cut-off; inactive = mostly below about 14%; also: read at 38.3 µM for the half of the compounds with a filed dose; 0% is about no effect
Pf growth 48h: inhibits P. falciparum growth in the first generation, 48 h | hit rate 5.9% among 310,000 | Potency, µM (doses to about 28.7 µM), without a hit: at the highest dose activity change, negative = inhibition, hits mostly inhibitors | AID 504832 | P. falciparum luciferase growth in erythrocytes, 48 h; also: potency is read from the fitted curve at half-maximal effect; % is scaled to controls: 0 for no effect and ±100 for the full control effect
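Erythrocytes infected with P. falciparum carrying an integrated firefly luciferase reporter (2% hematocrit, 0.1% parasitemia final) were exposed to compounds in RPMI 1640 with 0.5% Albumax at 37 C, 5% CO2. Growth inhibition was scored as reduced luminescence.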
HCMV inh: inhibitors of human cytomegalovirus. HFF cells, HCMV-luciferase reporter, 72 h; active compounds read low. AID 1259415. activity change, negative = inhibition, % at 57.5 µM. hit rate 4.5% among 410,000; in the data active = activity change below about -60%; inconclusive = no clear call, values can overlap the other calls; inactive = above about -39%; also: % is scaled to controls: 0 for no effect and ±100 for the full control effect
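Two compound doses tested in HFFs infected with HCMV-luciferase, MOI 1 PFU/cell, 72 h at 37C. Lysate luminescence read with OneGlo; data normalized against buffer-only and 10uM Salinomycin inhibitor controls.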
Shiga inhibitor: blocks Shiga toxin action in Vero cells | Vero cells, Shiga toxin protein synthesis inhibition reporter | hit rate 9.2% among 290,000 | AID 2315 | inhibition, % at 38.7 µM; in the data active = inhibition mostly above about 28%, no sharp cut-off; inactive = mostly below about 43%; also: 0% is about no effect
Pf growth 96h: P. falciparum growth inhibition at 96 hours. Potency, µM (series often up to 28.7 µM), without a hit: at the top dose activity change, negative = inhibition, usual class: inhibitors. P. falciparum luciferase reporter growth, 96 h. hit rate 6.9% among 320,000; also: potency is read from the fitted curve at half-maximal effect; % is scaled to controls: 0 for no effect and ±100 for the full control effect
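Cell-based qHTS: luciferase-tagged P. falciparum in erythrocytes (2% hematocrit, 0.05% parasitemia final) incubated with compounds for 96 hours, 37 C, 5% CO2; luciferase detection reagent then added and luminescence measured.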
The depositor's hits bear a star; ? = inconclusive; / = not tested or not shown; [ ] = dose if it differs, or a comment. Sampled rows, rich in hits. Any-hit rate of the full collection: about 20%. Unless noted, calls follow the shape of the dose curve; as a rule, active = well fitted inhibition curve with a large enough effect; inconclusive = small, poorly fitted or top-dose-only effect, or another doubt; inactive = no such curve, though single readings can be large or run the other way.

SMILES	Cycloheximide cs	Pf growth 48h	HCMV inh	Shiga inhibitor	Pf growth 96h
Cc1ccc(OCC(=O)O/N=C(\N)c2cccnc2)cc1	22.8*	74.5%	25.9	67.9*	129.2%
Cc1ccc(C)c(NC(=O)CSc2nnc(-c3cc4occc4n3C)n2-c2ccccc2C)c1	/	/	-38.2	/	/
Cc1cccn2c(=O)c(C(=O)N3CCN(c4ccccc4)CC3)cnc12	/	/	19.8	/	/
Cc1ccc(S(=O)(=O)NCC(c2ccccc2)N2CCN(c3ccc(F)cc3)CC2)cc1 (centres undefined)	-1.0	?	32.4	10.3	?
COc1ccc(CNC(=O)C2CCN(S(C)(=O)=O)CC2)c(OC)c1	0.6	-8.1%	?	6.9	53.3%
COC(=O)c1ccc(C)c(NC(=O)c2ccc(Cl)c([N+](=O)[O-])c2)c1	-2.1	-5.7%	34.2	7.0	-19.9%
O=C(NCc1ccco1)C1CC(c2ccc(F)cc2)=NO1 (centres undefined)	16.7*	46.3%	-30.8	36.3	53.4%
COc1cc(C(O)c2nc(-c3cccc(C(C)C)c3)cs2)ccc1F (centres undefined)	/	/	-38.3	/	/
CCOC(=O)N1CCN(C(=O)CCc2c(C)nc3c(c(C)nn3-c3ccc(C)c(C)c3)c2C)CC1	-1.3	13.1µM*	-25.3	-6.4	/
CCOc1ccc(C(=O)CSc2nnc(C3CC3)n2C)cc1	14.0*	1.4%	18.0	37.3*	-35.6%
CC1CN=C(Nc2ccc(N(C)C)cc2)S1 (centres undefined)	-5.2	17.2%	-30.5	-2.1	2.08µM*
Cc1cccc(/C=C2/S/C(=N/N=C3\CC4CCC3(C)C4(C)C)NC2=O)c1 (centres undefined)	-2.2	?	-6.8	-3.8	8.28µM*
C[n+]1c(-c2ccccc2)cc(-c2ccc(Cl)cc2)cc1-c1ccccc1	11.7	1.65µM*	?	12.6	?
Cc1ccc(C(C(=O)NC2CCCC2)N2CCc3ccccc32)cc1 (centres undefined)	-1.3	/	64.2	-7.1	?
CCN1CCN(C(=O)Cn2ncc3c4ccccc4n(Cc4c(C)cc(C)cc4C)c3c2=O)CC1	/	/	-60.3*	/	/
Fc1ccc(Cn2nnnc2C(c2ccc(F)cc2)N2CC=C(c3ccc(F)cc3)CC2)cc1 (centres undefined)	7.9	-24.9%	-24.1	-5.6	13.1µM*
CC(=O)NCC1CCCN(Cc2cn(-c3ccccc3)nc2-c2ccc3c(c2)OCO3)C1 (centres undefined)	-3.1	-29.6%	-27.9	11.2	13.1µM*
COc1ccc(CCC(=O)Nc2cc(Cl)ccc2N2CCN(C)CC2)cc1	-2.2	7.38µM*	-3.4	-27.3	4.65µM*
C/C(=N\NC(=O)c1cc(C)[nH]n1)c1ccc(-c2ccccc2)cc1	8.6	?	-11.7	55.2*	?
O=C(COC(=O)COc1ccc(Br)cc1)NCC1CCCO1 (centres undefined)	/	/	-12.4	/	/
C/C(=N/NC(=O)c1ccc(Br)o1)c1cccs1	50.3*	102.5%	49.5	123.2*	?
Cc1ccc([N+](=O)[O-])c(OCCN2CCCCCC2)c1	1.7	-4.6%	-78.1*	24.7	47.7%
O=C1c2ccccc2C(=Nc2ccccc2)C1c1cccc(Br)c1 (centres undefined)	-2.7	?	-37.5	-6.2	4.15µM*
CC1CN(C(=O)CSc2nnc(-c3ccccc3)o2)CC(C)O1 (centres undefined)	-2.4	-9.3%	-5.6	-30.5	-18.7%
COc1ccc(/C=C/C(=O)CCC(=O)O)cc1	32.0*	32.8%	-20.2	56.3*	4.2%
SMILES	Cycloheximide cs	Pf growth 48h	HCMV inh	Shiga inhibitor	Pf growth 96h
N#CC(=C1C=C(Br)C(=NO)C=C1Cl)c1ccc(Cl)cc1	/	/	1.6	/	/
COc1cc(Nc2nc(SCC#N)nc3ccccc23)cc(OC)c1OC	-5.4	?	46.7	-19.2	?
COc1ccc(C2=NN(C(=O)CN3CCOCC3)C(c3nc4ccccc4[nH]3)C2)cc1 (centres undefined)	55.6*	81.0%	16.9	105.3*	35.4%
COc1cnc(-c2ccccn2)nc1Oc1ccc(Cl)c2ccccc12	-3.6	2.08µM*	-100.3*	-8.0	6.57µM*
O=C(Nc1ccc(N2CCOCC2)cc1)c1cc2c(s1)CCCC2	17.0*	-32.7%[1.15 µM]	?	51.2	-2.4%
Cn1c(=O)c(Nc2ccc(O)cc2)c2c3c(cccc31)C(=O)c1ccccc1-2	-2.1	?	-60.7*	-4.9	?
Cc1cc(C)n(-c2nc(SCC(=O)NCC3CCCO3)c3c4c(sc3n2)CCCC4)n1 (centres undefined)	-5.8	11.7µM*	/	-16.0	4.15µM*
O=C(Nc1cccc(Cl)c1)OC1CN2CCC1CC2 (centres undefined)	25.6*	2.94µM*	-21.7	55.6*	1.85µM*
COc1ccc(/C(C)=N/N2CCCCC2)c(O)c1	11.8*	27.6%	-12.5	28.7	18.3%
